Inconclusive results are not listed. Activity calls are given as the source filed them. Unless noted, calls come from the whole dose curve; as a rule, active = well fitted curve in the direction sought with a large enough effect; inconclusive = small, poorly fitted or top-dose-only effect, or another doubt; inactive = no such curve, though single readings can be large; an effect the other way counts as inactive or inconclusive.
Tests used:
[1] = Cytometry Cell-Based qHTS for Inhibitors of the mTORC1 Signaling Pathway in MEF cells (AID 2668);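 note: Tsc2-/- p53-/- mouse embryonic fibroblasts stably re-expressing wild-type Tsc2; percent cells positive for phospho-rpS6 Ser235/236 relative to propidium iodide stain; series mostly up to about 38 µM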
In short: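 Tsc2-/-, p53-/- MEFs re-expressing WT Tsc2; cpd 24 hrs, 37 degree Celsius; PFA fix, Alexa-488 p-rpS6 (Ser235/236) Ab 2 hrs RT, PI counterstain; Acumen 488nm scan; p-S6/PI ratio → % positive cells; PI count = viability.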

[2] = Validation screen for inhibitors of Lassa infection (AID 463096; calls by dose curve)
[3] = Validation screen for small molecules that induce DNA re-replication in MCF 10A normal breast cells (AID 463097); note: nearly all actives have a fitted effect of over 60% in size
In short: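 Image-based qHTS: normal breast cells are incubated with compound for 48 hr, stained with Hoechst, and scanned for total nuclear fluorescence. Compounds raising the fraction of nuclei with elevated DNA content count as re-replication inducers.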

[4] = molecular target: Ubiquitin carboxyl-terminal hydrolase 2 (Homo sapiens) (UniProt O75604); experiment: qHTS Validation Assay for Inhibitors of Ubiquitin-specific Protease USP2a Using CHOP2 as the Reporter (AID 463106)
Sequence of Ubiquitin carboxyl-terminal hydrolase 2 (Homo sapiens) (O75604 whole entry, looked up): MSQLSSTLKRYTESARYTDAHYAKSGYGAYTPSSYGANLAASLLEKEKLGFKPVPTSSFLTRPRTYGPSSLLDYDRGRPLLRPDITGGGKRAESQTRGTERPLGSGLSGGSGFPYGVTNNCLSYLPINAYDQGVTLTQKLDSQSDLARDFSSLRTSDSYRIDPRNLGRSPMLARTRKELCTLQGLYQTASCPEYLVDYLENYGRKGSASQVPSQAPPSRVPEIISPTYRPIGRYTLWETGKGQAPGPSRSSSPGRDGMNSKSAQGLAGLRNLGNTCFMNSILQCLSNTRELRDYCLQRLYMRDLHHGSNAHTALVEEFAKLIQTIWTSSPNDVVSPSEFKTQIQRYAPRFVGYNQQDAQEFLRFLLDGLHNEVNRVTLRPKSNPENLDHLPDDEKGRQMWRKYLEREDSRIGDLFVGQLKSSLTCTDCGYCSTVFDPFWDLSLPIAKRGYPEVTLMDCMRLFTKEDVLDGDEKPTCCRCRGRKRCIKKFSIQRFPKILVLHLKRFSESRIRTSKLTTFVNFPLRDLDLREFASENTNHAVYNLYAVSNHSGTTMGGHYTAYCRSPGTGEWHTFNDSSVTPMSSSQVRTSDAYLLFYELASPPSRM
In short: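 Readout was coupled fluorescence (Ex 485/Em 531 nm), read 60 min after adding 25 nM final Ub-CHOP2 and 25 nM reporter substrate. Beforehand, 10 nM final USP2 core had 30 min at RT with compound in pH 8.0 buffer. Curves were fitted after normalization to NEM and flagged for artifacts using time-zero reads.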

[5] = molecular target: DNA polymerase III PolC-type (Bacillus subtilis (strain 168)) (UniProt P13267); experiment: qHTS Validation Assay for the Inhibitors of DNA Replication in Gram-Positive Bacteria (AID 485295);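 note: reconstituted holoenzyme with PolC plus beta clamp SSB and primase; PicoGreen fluorescence of double-stranded DNA made on primed circular M13 template; series mostly up to about 57 µM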
In short: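 First, compound is mixed with the reconstituted replication complex and held at room temperature. Next, circular single-stranded M13Gori with nucleotides starts synthesis. Finally, PicoGreen in EDTA halts the reaction and stains double-stranded product for fluorescence reading.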

[6] = molecular target: Tumor susceptibility gene 101 protein (Homo sapiens) (UniProt Q99816); experiment: qHTS Validation Assay for Iinhibitors of HIV-1 Budding by Blocking the Interaction of PTAP/TSG101 (AID 485342; calls by dose curve)
In short: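 Binding of a FITC-tagged PTAP-motif peptide (50 nM) to the Tsg101 binding domain (10 uM) is monitored by fluorescence polarization. Compounds are pin-delivered before peptide addition, and incubation runs 20 min at room temperature.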

[7] = qHTS Validation Assay to Find Inhibitors of Chronic Active B-Cell Receptor Signaling (AID 485345; active = well fitted curve in the direction sought with a large enough effect in the main read-out, with a control signal flat, not every such curve was filed as active)
In short: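 Read-out: ratio of filter-corrected green (IkappaBalpha fusion) to red (native) luciferase signal in doxycycline-induced TMD8 cells after 4 h at 37C. Titration spanned 46 uM–3 nM; Data were normalised to basal cells and 10 uM MG-132 wells.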

[8] = molecular target: Beta-2 adrenergic receptor (Homo sapiens) (UniProt P07550); experiment: qHTS validation assay of beta-arrestin-biased ligands of beta2-adrenergic receptor (AID 485366)
In short: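 Compound series up to 46 microM applied to beta2-AR/beta-arrestin Tango cells, 18 hr, 37 degrees C, 5% CO2. Read-out: tTA-driven luciferase luminescence, converted to %Activity; concentration-response curves assigned curve classes.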

[9] = molecular target: ATP-dependent 6-phosphofructokinase (Trypanosoma brucei brucei) (UniProt O15648); experiment: qHTS Validation Assay to Find Inhibitors of T. brucei phosphofructokinase (AID 485368)
Sequence of ATP-dependent 6-phosphofructokinase (Trypanosoma brucei brucei) (O15648 whole entry, looked up): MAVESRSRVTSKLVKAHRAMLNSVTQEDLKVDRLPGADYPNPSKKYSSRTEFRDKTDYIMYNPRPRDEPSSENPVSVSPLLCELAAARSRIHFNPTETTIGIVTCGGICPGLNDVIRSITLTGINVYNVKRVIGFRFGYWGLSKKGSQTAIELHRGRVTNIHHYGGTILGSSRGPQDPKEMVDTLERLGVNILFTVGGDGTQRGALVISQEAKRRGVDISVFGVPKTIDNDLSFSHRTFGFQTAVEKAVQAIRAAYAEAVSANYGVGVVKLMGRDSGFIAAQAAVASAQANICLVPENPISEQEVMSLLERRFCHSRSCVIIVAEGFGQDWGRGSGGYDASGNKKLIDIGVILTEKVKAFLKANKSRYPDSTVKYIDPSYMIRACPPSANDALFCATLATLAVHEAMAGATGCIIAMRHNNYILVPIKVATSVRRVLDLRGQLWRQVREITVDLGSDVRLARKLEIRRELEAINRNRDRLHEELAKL
In short: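 qHTS format, up to 57 uM. PFK 1.25 nM; F6P 0.5 mM; ATP 0.1 mM; 5 mM MgCl2, 0.01% Tween20, 0.1% BSA; 0.1 M TEA pH 8.0; 45 min RT; ADP-Glo readout; no-enzyme control = full inhibition.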

[10] = Quantitative high throughput screen for delayed death inhibitors of the malarial parasite plastid, 96 hour incubation (AID 488745); note: series mostly up to about 29 µM; nearly all actives have a fitted effect of over 70% in size
In short: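 Two-generation (96 h) exposure of luciferase-reporter P. falciparum in erythrocytes, 2% hematocrit, 0.1% parasitemia final, 37 C, 5% CO2, RPMI 1640 with 0.5% Albumax. Growth inhibition scored by reduced luminescence.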

[11] = Quantitative high throughput screen for delayed death inhibitors of the malarial parasite plastid, 48 hour incubation (AID 488752); note: nearly all actives have a fitted effect of over 65% in size
In short: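 Cultures: infected erythrocytes at final 2% hematocrit and 0.1% parasitemia in Albumax-supplemented RPMI. Parasites express integrated firefly luciferase. Incubation with compound lasts 48 h before luminescent detection of remaining reporter activity.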

[12] = molecular target: Thioredoxin reductase 1, cytoplasmic (Rattus norvegicus) (UniProt O89049); experiment: qHTS Assay for Substrates of Mammalian Selenoprotein Thioredoxin Reductase 1 (TrxR1) (AID 488772);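 note: series mostly up to about 57 µM; a drop in NADPH fluorescence below the no-compound background marks a TrxR1 substrate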
Sequence of Thioredoxin reductase 1, cytoplasmic (Rattus norvegicus) (O89049 whole entry, looked up): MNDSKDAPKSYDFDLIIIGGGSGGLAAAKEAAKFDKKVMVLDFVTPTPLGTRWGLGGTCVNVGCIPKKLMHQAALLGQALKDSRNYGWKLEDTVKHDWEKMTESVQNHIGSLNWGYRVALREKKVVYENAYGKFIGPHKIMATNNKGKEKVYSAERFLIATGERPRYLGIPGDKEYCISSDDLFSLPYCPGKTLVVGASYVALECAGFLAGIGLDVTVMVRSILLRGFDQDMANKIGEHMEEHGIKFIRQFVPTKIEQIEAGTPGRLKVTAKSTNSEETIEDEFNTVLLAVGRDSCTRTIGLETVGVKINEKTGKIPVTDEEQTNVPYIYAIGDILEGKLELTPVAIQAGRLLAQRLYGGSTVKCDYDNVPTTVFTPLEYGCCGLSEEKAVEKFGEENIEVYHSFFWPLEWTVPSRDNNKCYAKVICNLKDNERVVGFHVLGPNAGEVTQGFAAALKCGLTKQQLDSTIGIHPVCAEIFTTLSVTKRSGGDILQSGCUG
In short: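 In this dual-purpose format, potential substrates are identified from the first fluorescence read after selenite addition, not from the 8-minute delta. Rat enzyme is preincubated with NADPH and then with compound at ~22 deg C.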

[13] = molecular target: Thioredoxin reductase 1, cytoplasmic (Rattus norvegicus) (UniProt O89049); experiment: qHTS Assay for Inhibitors of Mammalian Selenoprotein Thioredoxin Reductase 1 (TrxR1) (AID 488773); details: Potency: inhibition;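 note: drop in NADPH fluorescence over an 8 min run after selenite addition; series mostly up to about 57 µM; nearly all actives have a fitted effect of over 40% in size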
In short: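 Inhibition is scored from the loss of NADPH fluorescence between first and last reads of an 8-min kinetic run. Selenite (400 uM) was the substrate, added after 15 min compound preincubation at room temperature.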

[14] = molecular target: Flap endonuclease 1 (Homo sapiens) (UniProt P39748); experiment: qHTS Validation Assay for the Inhibitors of Human Flap endonuclease 1 (FEN1) (AID 488816)
In short: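 qHTS format: compounds and 10 nM FEN1 incubated 15 min at room temperature before adding 50 nM substrate. Cleavage followed by reads at 0 and 15 min; normalized data fitted to a four-parameter Hill curve.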

[15] = molecular target: M-phase phosphoprotein 8 (Homo sapiens) (UniProt Q99549); experiment: qHTS Validation Assay for Inhibitors for MPP8 Chromodomain Interactions with Methylated Histone Tails (AID 488949);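 note: 50 nM MPP8 with 50 nM peptide preformed then compounds added for 30 min; AlphaScreen signal from MPP8 chromodomain bound to biotinylated H3K9me3 peptide; top concentration of the series differs between compounds; nearly all actives have a fitted effect of over 55% in size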
Sequence of M-phase phosphoprotein 8 (Homo sapiens) (Q99549 whole entry, looked up): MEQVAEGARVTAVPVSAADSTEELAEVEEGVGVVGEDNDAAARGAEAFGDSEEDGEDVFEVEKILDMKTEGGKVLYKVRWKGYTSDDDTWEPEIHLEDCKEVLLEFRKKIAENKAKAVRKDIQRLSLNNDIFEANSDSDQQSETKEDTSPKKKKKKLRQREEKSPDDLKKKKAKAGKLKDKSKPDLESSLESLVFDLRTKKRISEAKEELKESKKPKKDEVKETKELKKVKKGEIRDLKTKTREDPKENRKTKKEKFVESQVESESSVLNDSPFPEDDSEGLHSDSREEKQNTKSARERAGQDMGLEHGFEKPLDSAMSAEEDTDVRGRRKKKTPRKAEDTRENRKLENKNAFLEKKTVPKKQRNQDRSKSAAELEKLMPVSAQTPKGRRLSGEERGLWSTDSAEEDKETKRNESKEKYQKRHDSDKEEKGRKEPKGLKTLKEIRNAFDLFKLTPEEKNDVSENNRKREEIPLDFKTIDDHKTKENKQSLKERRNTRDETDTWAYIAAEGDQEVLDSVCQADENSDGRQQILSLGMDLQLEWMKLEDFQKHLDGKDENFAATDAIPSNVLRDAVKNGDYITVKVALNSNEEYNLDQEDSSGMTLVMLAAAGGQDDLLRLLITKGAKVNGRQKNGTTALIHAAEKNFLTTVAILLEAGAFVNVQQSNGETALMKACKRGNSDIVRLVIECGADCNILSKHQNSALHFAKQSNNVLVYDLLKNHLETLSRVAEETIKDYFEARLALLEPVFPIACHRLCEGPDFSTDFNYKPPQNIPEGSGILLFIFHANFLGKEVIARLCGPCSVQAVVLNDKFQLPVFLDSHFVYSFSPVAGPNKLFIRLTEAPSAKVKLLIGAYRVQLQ
In short: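 50 nM MPP8 + 50 nM b-H3K9me3 peptide, PBS pH 7.4/0.01% Tween-20, 30 min RT; + cpd 30 min RT; + AlphaScreen donor/Ni-chelate acceptor beads 10 ug/mL final, 30 min dark; luminescence read.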

[16] = molecular target: Methanococcus maripaludis chaperonin (MmCpn) (UniProt Q6LX38); experiment: High-Throughput Screening for Modulators of Cytosolic Chaperonin Activity: MmCpn Primary Screen (AID 488978);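 note: 50 nM MmCpn enzyme hydrolysing 30 µM ATP at 37 °C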
Sequence of Methanococcus maripaludis chaperonin (MmCpn) (Q6LX38 1-543): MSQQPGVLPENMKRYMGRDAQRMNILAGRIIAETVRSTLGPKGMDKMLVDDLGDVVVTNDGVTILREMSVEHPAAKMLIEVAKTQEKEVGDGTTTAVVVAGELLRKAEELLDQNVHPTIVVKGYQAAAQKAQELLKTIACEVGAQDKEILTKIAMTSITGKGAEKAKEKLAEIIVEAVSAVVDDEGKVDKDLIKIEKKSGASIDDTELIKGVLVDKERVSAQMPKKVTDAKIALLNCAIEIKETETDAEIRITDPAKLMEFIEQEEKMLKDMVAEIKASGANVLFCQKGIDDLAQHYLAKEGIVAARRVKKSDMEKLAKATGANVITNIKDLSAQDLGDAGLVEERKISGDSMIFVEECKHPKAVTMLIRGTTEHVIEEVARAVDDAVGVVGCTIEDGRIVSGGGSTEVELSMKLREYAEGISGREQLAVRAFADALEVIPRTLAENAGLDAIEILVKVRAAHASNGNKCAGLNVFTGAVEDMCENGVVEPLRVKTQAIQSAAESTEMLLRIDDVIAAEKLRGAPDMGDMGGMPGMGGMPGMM
In short: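 Steps: chaperonin 50 nM final; add compound, 5 min RT; start with ATP, 30 uM final; hold 10 min at 37C; add ADP Transcreener HTRF reagent, 5 min; read ex 320, em 590 and 665 nm.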

[17] = molecular target: Transient receptor potential cation channel subfamily V member 1 (Homo sapiens) (UniProt Q8NER1); experiment: HTS Assay for Compounds that Act as Enhancers of the Vanilloid Receptor 1 (AID 488979)
Sequence of Transient receptor potential cation channel subfamily V member 1 (Homo sapiens) (Q8NER1 whole entry, looked up): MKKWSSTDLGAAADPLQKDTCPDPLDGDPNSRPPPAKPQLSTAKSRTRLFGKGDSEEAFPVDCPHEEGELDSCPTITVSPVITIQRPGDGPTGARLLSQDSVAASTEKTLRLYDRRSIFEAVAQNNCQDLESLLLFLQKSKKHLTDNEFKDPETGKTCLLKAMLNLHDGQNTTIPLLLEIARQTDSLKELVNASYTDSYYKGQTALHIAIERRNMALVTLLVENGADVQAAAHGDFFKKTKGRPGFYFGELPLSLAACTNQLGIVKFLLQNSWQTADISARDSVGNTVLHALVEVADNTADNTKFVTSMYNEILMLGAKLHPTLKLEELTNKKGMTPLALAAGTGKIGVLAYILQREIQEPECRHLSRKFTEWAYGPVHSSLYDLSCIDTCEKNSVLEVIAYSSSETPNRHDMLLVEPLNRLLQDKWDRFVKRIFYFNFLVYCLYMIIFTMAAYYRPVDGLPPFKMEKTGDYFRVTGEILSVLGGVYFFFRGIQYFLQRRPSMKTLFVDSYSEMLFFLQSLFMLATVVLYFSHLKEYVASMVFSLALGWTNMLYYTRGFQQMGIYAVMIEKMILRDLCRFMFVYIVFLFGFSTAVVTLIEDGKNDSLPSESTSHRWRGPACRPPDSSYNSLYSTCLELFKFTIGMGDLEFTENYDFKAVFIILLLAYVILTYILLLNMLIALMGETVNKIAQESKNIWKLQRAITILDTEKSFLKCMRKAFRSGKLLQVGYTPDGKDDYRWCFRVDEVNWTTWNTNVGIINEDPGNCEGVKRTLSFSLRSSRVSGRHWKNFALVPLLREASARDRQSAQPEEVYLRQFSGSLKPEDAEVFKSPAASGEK
In short: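 Calcium influx kinetics via Fluo-8 (480/520 nm) in TRPV1-expressing cells, 2000/well cultured overnight at 35.5C. Compound-alone read 3 min (agonist phase), followed by EC20 capsaicin challenge for 2 min (enhancer phase).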

[18] = molecular target: Thyrotropin receptor (Homo sapiens) (UniProt P16473); experiment: qHTS Assay for Antagonists of the Thyroid Stimulating Hormone Receptor (AID 488980); note: series mostly up to about 58 µM
Sequence of Thyrotropin receptor (Homo sapiens) (P16473 whole entry, looked up): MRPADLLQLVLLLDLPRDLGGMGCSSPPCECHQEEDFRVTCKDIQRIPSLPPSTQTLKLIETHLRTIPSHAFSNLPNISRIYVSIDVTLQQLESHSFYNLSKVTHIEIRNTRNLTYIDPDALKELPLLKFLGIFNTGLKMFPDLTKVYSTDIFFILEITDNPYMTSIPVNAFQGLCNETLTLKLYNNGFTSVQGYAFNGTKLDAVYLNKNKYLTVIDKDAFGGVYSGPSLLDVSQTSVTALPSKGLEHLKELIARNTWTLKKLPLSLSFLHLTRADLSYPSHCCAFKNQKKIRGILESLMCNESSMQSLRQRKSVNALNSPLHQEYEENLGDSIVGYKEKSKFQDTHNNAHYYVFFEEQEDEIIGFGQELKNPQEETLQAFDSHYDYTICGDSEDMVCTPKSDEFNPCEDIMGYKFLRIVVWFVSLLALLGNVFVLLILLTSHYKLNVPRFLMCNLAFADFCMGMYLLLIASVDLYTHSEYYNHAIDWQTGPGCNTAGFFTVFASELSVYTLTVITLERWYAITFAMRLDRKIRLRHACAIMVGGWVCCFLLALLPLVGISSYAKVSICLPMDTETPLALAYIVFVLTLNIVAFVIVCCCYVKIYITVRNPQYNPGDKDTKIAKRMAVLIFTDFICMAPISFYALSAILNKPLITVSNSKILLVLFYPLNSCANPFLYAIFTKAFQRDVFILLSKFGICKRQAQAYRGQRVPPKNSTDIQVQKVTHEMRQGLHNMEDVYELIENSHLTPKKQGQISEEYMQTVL
In short: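 Readout is cAMP by HTRF competition between cellular cAMP and cAMP-d2 for a cryptate-labelled antibody. Antagonism was assessed in TSHR-transfected HEK293 cells stimulated with 4 nM TSH (EC80, final) in the presence of RO 20-1724.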

[19] = molecular target: Chromobox protein homolog 1 (Homo sapiens) (UniProt P83916); experiment: qHTS Validation Assay for Inhibitors of HP1-beta Chromodomain Interactions with Methylated Histone Tails (AID 488953);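 note: loss of AlphaScreen luminescence from HP1-beta binding biotinylated H3K9me3 peptide; series mostly up to about 110 µM; nearly all actives have a fitted effect of over 50% in size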
Sequence of Chromobox protein homolog 1 (Homo sapiens) (P83916 whole entry, looked up): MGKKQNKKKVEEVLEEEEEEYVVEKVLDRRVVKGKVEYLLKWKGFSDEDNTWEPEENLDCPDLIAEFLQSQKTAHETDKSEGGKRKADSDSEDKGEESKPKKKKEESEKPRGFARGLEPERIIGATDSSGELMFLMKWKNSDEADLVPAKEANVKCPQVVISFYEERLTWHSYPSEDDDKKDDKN
In short: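 Compounds pinned into a preassembled complex of HP1-beta and trimethyl-K9 histone H3(1-18) biotin peptide (50 nM each; PBS pH 7.4, 0.01% Tween-20). After 30 min, bead-based AlphaScreen detection followed.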

[20] = molecular target: D(1A) dopamine receptor (Homo sapiens) (UniProt P21728); experiment: HTS Assay for Allosteric Agonists of the Human D1 Dopamine Receptor: Primary Screen for Agonists (AID 488981)
In short: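 Calcium flux in an inducible, force-coupled HEK293 Trex D1 line (overnight at 30 C): agonist mode is the 180 s kinetic read after compound; potentiator mode is the following 180 s read after dopamine at EC20.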

Measured: Potency

COc1ccc2[nH]c3c(c2c1)CCNC3
not listed: [19] | [20]
inactive: all other assays above

C[N+](C)(C)CCOC(=O)CBr
not listed: [12] | [14] | [18]
inactive: all other assays above

COc1cc(CC(C)N)c(OC)cc1I (centres undefined)
not listed: [19]
inactive: all other assays above

CCCN1CC[C@@H]2c3cc(O)ccc3CC[C@@H]21
not listed: [19]
inactive: all other assays above

C#CCN[C@H](C)Cc1ccccc1
not listed: [14]
inactive: all other assays above

CC(N)Cc1c[nH]c2ccc(O)cc12 (centres undefined)
not listed: [10] | [19]
inactive: all other assays above

NC(C(=O)O)c1cc(=O)[nH]o1 (centres undefined)
not listed: [10]
inactive: all other assays above

From PubChem BioAssay (NCATS)
